Consider 25 compounds from PubChem BioAssay (NCATS).

Records with an inconclusive call do not appear. Active and inactive are the calls of the source. Unless noted, calls come from the whole dose curve; as a rule, active = well fitted curve in the direction sought with a large enough effect; inconclusive = small, poorly fitted or top-dose-only effect, or another doubt; inactive = no such curve, though single readings can be large; an effect the other way counts as inactive or inconclusive.

Test [1] can be described thus: Validation of Assay for Modulators of Lamin A Splicing (AID 1459; active = well fitted curve in the direction sought with a large enough effect in the signal ratio; the % refers to the signal ratio;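 note: cells exposed to compound for two days before reading; ratio rise marks activators and ratio drop marks inhibitors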). The method, boiled down: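 Splicing correction is reported by an EGFP-containing lamin A minigene in stably transfected S3 HeLa cells, while DsRed2 controls for viability and nonspecific signal. Cells are exposed to compounds for 48 hrs before the GFP over RFP ratio is taken.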
Test [2] concerns the target DNA repair nuclease/redox regulator APEX1 (Homo sapiens) (UniProt P27695). The test can be described thus: qHTS Validation Assay for Inhibitors of the Human Apurinic/apyrimidinic Endonuclease 1 (APE1) (AID 1705; note: potency is the fitted concentration of half-maximal effect). Put shortly:
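Endonuclease activity of human APE1 is followed as dequenching when the enzyme incises a tetrahydrofuran abasic site in a short duplex labelled 5'-TAMRA/3'-BHQ-2 (50 nM final), after 15 min enzyme–compound preincubation at room temperature.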
On the technique in general: qHTS replaces the single test concentration by a dilution series.

A short description of test [3]: Counterscreen for APE1 Inhibitors: Fluorescent Dye Displacement Validation Assay (AID 1707). Put shortly: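 Assay buffer: Tris-HCl pH7.5 with 50mM NaCl, 2 mM MgCl2, 0.01% Tween-20. Dye 250 nM, duplex 50 nM final. Readout: decrease in ThO endpoint fluorescence, 480 nm excitation, 540 nm emission.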
For orientation: Counterscreens check selectivity or assay interference.

A short description of test [4]: qHTS for differential inhibitors of proliferation of Plasmodium falciparum line 7G8 (AID 1815).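 Note: parasite growth measured after three days of incubation.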 Note: potency is the fitted concentration of half-maximal effect.
Test [5] in a line: qHTS for differential inhibitors of proliferation of Plasmodium falciparum line GB4 (AID 1816).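 Note: parasite growth measured after 72 h incubation.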 Note: potency is the fitted concentration of half-maximal effect. Particulars: Potency: Plasmodium falciparum GB4 proliferation inhibition.
Test [6] can be described thus: qHTS for differential inhibitors of proliferation of Plasmodium falciparum line 3D7 (AID 1876). Note: potency is the fitted concentration of half-maximal effect.
The target in test [7] is Endonuclease 4 (Escherichia coli (strain K12)) (UniProt P0A6C1). The test can be described thus: Counterscreen for APE1 Inhibitors: qHTS Validation Assay for Inhibitors of Endonuclease IV (AID 1708). The method, boiled down: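 E. coli EndoIV at 2 nM final, preincubated 15 min at room temperature with compound, then 50 nM TAMRA/BHQ-2 THF abasic-site duplex added. Buffer: 50 mM Tris-HCl pH 7.5, 50 mM NaCl, 2 mM MgCl2, 1 mM DTT, 0.01% Tween-20. Kinetic fluorescence increase, third minus first read.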

The target of test [8] is Alpha-galactosidase A (Homo sapiens) (UniProt P06280). The test can be described thus: Counterscreen for Glucocerebrosidase Inhibitors: qHTS Assay for Human alpha-Galactosidase at pH 4.5 (AID 992). The method, boiled down: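 Concentration-response curves (0.7 nM to 77 uM final) were modeled with the Hill equation to give AC50. Reactions: 2 nM enzyme, 80 uM fluorogenic alpha-galactoside, pH 4.5 citric acid buffer, 20 min, room temperature.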
Sequence of Alpha-galactosidase A (Homo sapiens) (P06280 whole entry, looked up): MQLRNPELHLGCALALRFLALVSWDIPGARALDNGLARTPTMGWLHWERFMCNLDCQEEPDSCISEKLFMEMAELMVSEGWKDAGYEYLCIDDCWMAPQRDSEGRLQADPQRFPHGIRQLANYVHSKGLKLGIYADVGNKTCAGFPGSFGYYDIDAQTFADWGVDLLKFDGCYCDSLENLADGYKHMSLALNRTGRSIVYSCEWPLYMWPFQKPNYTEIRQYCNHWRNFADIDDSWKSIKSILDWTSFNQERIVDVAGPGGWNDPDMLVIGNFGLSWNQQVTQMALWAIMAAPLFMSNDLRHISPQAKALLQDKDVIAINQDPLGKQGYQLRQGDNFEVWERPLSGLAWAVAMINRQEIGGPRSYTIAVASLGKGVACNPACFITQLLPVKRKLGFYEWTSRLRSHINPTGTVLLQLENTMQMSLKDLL

The target in test [9] is alpha-glucosidase (Oryza sativa, rice) (UniProt Q653V4). The test can be described thus: Counterscreen for Glucocerebrosidase Inhibitors: qHTS Assay for Rice alpha-Glucosidase at pH 5.0 (AID 997). Put shortly: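 Rice alpha-glucosidase (4 nM final) with 400 uM 4-methylumbelliferyl-alpha-D-glucopyranoside in citrate buffer pH 5.0, 20 min at room temperature, stopped at pH 10; fluorescence 365/440 nm, compounds 0.7 nM–77 uM, AC50 from Hill fits.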

Test [10] can be described thus: Cell Viability - LYMP2-012 (AID 982).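 Note: cellular ATP by luciferase luminescence where a drop means cytotoxicity; cells exposed to compound for one day before reading; nearly all actives have a fitted effect of over 55% in size.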
Test [11] is described as follows: Cell Viability - LYMP2-014 (AID 983). Note: series mostly up to about 92 µM; nearly all actives have a fitted effect of over 50% in size. The method, boiled down: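 Luminescent ATP signal (CellTiter-Glo, 30 min at room temperature) serves as the viability read-out after 24 hr compound exposure at 37 C. Cells were seeded at 2500 per well and settled 5 hr beforehand.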
Test [12] is described as follows: Cell Viability - LYMP2-016 (AID 984).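 Note: cells exposed to compound for 24 hours at 37 °C; nearly all actives have a fitted effect of over 55% in size.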 The method, boiled down:
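Acute toxicity in a Coriell human lymphoblastoid line is scored as loss of intracellular ATP over 24 h of treatment in complete medium. CellTiter-Glo signal is fitted across concentrations with the Hill equation to give AC50.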

Test [13] can be described thus: Cell Viability - LYMP2-018 (AID 985). Note: nearly all actives have a fitted effect of over 50% in size. Put shortly:
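Luminescent ATP signal (CellTiter-Glo, read after 30 min at room temperature) reports viable cells after 24 hr compound treatment at 37 C. Concentration-response data were fitted to the standard Hill equation for AC50.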

A short description of test [14]: Cell Viability - LYMP2-020 (AID 986). Note: series mostly up to about 92 µM; nearly all actives have a fitted effect of over 55% in size. Put shortly: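 Luminescent ATP signal (CellTiter-Glo, 30 min at room temperature) is the read-out after 24 h compound treatment of lymphoblastoid cells at 37 C. AC50 values come from Hill-equation fits across concentrations.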
A short description of test [15]: Cell Viability - LYMP2-022 (AID 987). Note: nearly all actives have a fitted effect of over 55% in size. Put shortly:
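qHTS: human lymphoblastoid cells 2500/well; 5 hr 37 C; cpd added; 24 hr 37 C; CellTiter-Glo, 30 min RT; luminescence. AC50 via Hill fit; tetraoctylammonium bromide positive ctrl.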

Test [16] is described as follows: Cell Viability - LYMP2-024 (AID 988). Note: nearly all actives have a fitted effect of over 60% in size. Put shortly:
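Steps: seed 2500 cells/well, 5 hr 37 C; add compound, 24 hr 37 C; add CellTiter-Glo, 30 min room temperature; read luminescence. AC50 derived by Hill modelling of concentration-dependent ATP loss.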

The nature of test [17]: Cell Viability - LYMP2-026 (AID 989). Note: nearly all actives have a fitted effect of over 50% in size. The method, boiled down:
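Luminescent ATP signal (CellTiter-Glo, 30 min room temperature) measures viable lymphoblastoid cells after 24 hr compound treatment at 37 C. Decreased ATP reflects acute toxicity; AC50 values come from Hill-equation modeling.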

Test [18] can be described thus: Cell Viability - LYMP1-002 - Assay at 24 hr (AID 993). Put shortly:
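Cells plated 2500/well, 5 hr 37 C; compounds added, 24 hr 37 C; CellTiter-Glo added, 30 min RT; luminescence read. Tetraoctylammonium bromide positive control. Hill-equation AC50.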

The nature of test [19]: Cell Viability - LYMP1-002 - Assay at 40 hr (AID 994). Note: nearly all actives have a fitted effect of over 60% in size. The method, boiled down: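 Luminescent ATP signal served as the viability readout, with decreases taken as toxicity. Cells were treated with compounds across a concentration range for 40 hours at 37 C, and AC50 values came from standard Hill modeling.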

Sequence of DNA repair nuclease/redox regulator APEX1 (Homo sapiens) (P27695 whole entry, looked up): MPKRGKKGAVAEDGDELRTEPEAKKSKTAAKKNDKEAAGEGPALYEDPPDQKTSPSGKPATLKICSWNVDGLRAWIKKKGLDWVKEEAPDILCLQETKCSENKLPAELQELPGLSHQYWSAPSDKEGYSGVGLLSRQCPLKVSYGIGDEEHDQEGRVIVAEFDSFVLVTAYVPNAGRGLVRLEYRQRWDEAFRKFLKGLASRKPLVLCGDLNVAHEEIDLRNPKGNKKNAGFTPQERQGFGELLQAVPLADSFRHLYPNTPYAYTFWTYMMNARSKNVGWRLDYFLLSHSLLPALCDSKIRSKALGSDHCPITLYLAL

Consider `CO/N=C(\C(=O)N[C@@H]1C(=O)N2C(C(=O)O)=C(CSc3nc(=O)c(O)nn3C)CSC12)c1csc(N)n1` (some centres not stated), for which the compound was classed as inactive in test [1]. Besides, the Potency in test [2] is 2.24 µM (active). Further, the Potency result in [3], in [4], in test [5] and in test [6] was “inactive” each time.
In the case of `CC(N)(Cc1ccc(O)cc1)C(=O)O` (configuration not stated), the call in test [1] was inactive. The Potency entry in test [2], in [3], in test [7], in test [4], in test [5] and in [6] was “inactive” each time.
In the case of `N=C(N)c1ccc(N)cc1`, the compound was called inactive in [8], in test [9] and in test [1]. Also, the Potency entry in test [2], in test [3], in [7], in test [4] and in test [6] was “inactive” in each case.
For the compound `CCCCCC[C@@H]([C@@H](C)O)n1cnc2c(N)ncnc21`, the outcome in [1] was inactive. The Potency result in test [2], in test [3], in test [4] and in test [5] was “inactive” in each case.
For `O=c1[nH]c2cc(Cl)ccc2c(O)c1-c1ccc(Oc2ccccc2)cc1`, the compound was classed as inactive in test [8], in [9] and in test [1]. Also, the Potency result in test [2], in [3], in [7], in [4] and in [6] was “inactive” each time.
Consider `CC1C(=O)N(C)C(=O)c2nc[nH]c21` (configuration not stated), for which the call in test [1] was inactive. The Potency entry in [2], in test [3], in test [7], in test [4], in test [5] and in [6] was “inactive” throughout.
Regarding `O=c1cc(O)cc(/C=C/c2ccc(O)c(O)c2)o1`, in test [1], the compound was called inactive. The values for the Potency in test [2], in test [4] and in test [5] were 0.794 µM (active), 8.91 µM (active) and 12.6 µM (active), respectively. Also, in test [3], the Potency entry is “inactive”.
In the case of `CCN(CC)CCOC(=O)c1cc(Cl)c(N)cc1OC`, the outcome in [8], in [9] and in [1] was inactive. Besides, the Potency entry in test [2], in test [3], in test [7], in [4], in test [5] and in test [6] was “inactive” in each case.
Take `C=CCn1c(=O)c2c(nc(-c3ccc(S(=O)(=O)O)cc3)n2C)n(C)c1=O`: the outcome in [8], in test [9] and in [1] was inactive. Further, the Potency entry in test [2], in [3], in [7], in test [4], in [5] and in [6] was “inactive” each time.
For `CCCN(CCc1ccccc1)C1CCc2c(O)cccc2C1` (configuration not stated), the outcome in test [1] was inactive. Also, the Potency result in test [2] and in test [3] was “inactive” each time. Further, the Potency was 1.12 µM (active) in test [4], 0.891 µM (active) in test [5] and 3.16 µM (active) in test [6].
In the case of `O[Si](CCCN1CCCCC1)(c1ccc(F)cc1)C1CCCCC1` (configuration not stated), the outcome in [1] was inactive. Moreover, the Potency entry in test [2] and in [3] was “inactive” throughout. Further, the Potency in test [4] is 0.0708 µM (active); in test [5], 0.0398 µM (active); in test [6], 0.0794 µM (active).
`N[C@@H](Cc1ccc(O)c(I)c1)C(=O)O`: the result in [8], in test [9] and in test [1] was inactive. For the same compound, the Potency result in test [2], in test [3], in test [7], in [4], in [5] and in test [6] was “inactive” in each case.
As for `N#C/C(=C\c1ccc(O)c(O)c1)C(=O)NCCc1ccccc1`, the compound was called inactive in test [8], in [9] and in test [1]. Also, the Potency entry in test [2], in test [3] and in test [7] was “inactive” each time. Besides, the Potency was 8.91 µM (active) in test [4], 10 µM (active) in [5] and 11.2 µM (active) in test [6].
As to `NCCCCN`, the compound was called inactive in [8], in test [9] and in test [1]. Further, the Potency result in test [2], in [3], in [7], in [4], in [5] and in test [6] was “inactive” throughout.
Consider `C#CC(N)CCC(=O)O` (configuration not stated), for which the outcome in test [1] was inactive. In addition, the Potency entry in [2], in [3], in test [4], in test [5] and in test [6] was “inactive” in each case.
On to `CCCCCCCCCC(=O)NC(CN1CCOCC1)[C@H](O)c1ccccc1` (some centres not stated), for which, in [1], the call was inactive. Besides, the Potency result in test [2], in test [3] and in [7] was “inactive” throughout. The Potency in test [4] was 1.26 µM (active); in [5] it was 2 µM (active); in [6], 6.31 µM (active).
Regarding `O=C(O)/C=C/c1cnc[nH]1`, the call in test [1] was inactive. Also, the Potency entry in test [2], in test [3], in test [7], in test [4], in test [5] and in [6] was “inactive” each time.
Regarding `CC(C)C[C@H](NC(=O)C1OC1C(=O)O)C(=O)NCCCCN=C(N)N` (some centres not stated), the compound was called inactive in [1]. The Potency result in test [2], in test [3] and in test [7] was “inactive” throughout. The Potency is 4.47 µM (active) in [4], 3.16 µM (active) in [5] and 2.51 µM (active) in [6].
As for `C=CC[C@H](N)C(=O)O`, the result in test [8], in test [9] and in test [1] was inactive. The Potency entry in test [2], in test [3], in test [7], in test [4], in [5] and in [6] was “inactive” in each case.
With `C=CCN1CCc2c(cc(O)c(O)c2Br)[C@@H](c2ccccc2)C1`, the compound was called inactive in [1]. In addition, the Potency result in test [2], in [3] and in [7] was “inactive” in each case. Further, the Potency in [4] is 5.01 µM (active); in test [5], 5.01 µM (active); in test [6], 7.08 µM (active).
`Nn1nnc2ccccc21`: the compound was classed as inactive in [8], in test [9] and in [1]. In addition, the Potency result in test [2], in test [3] and in [7] was “inactive” in each case. The Potency in test [4] was 12.6 µM (active).
`c1ccc2nc(C3=NCCN3)ccc2c1`: the call in test [8], in test [9] and in test [1] was inactive. Moreover, the Potency entry in test [2], in test [3], in test [7], in test [4] and in test [6] was “inactive” in each case.
Turning to `O=C(O)C1CN(CCCP(=O)(O)O)CCN1` (configuration not stated), in [1], the call was inactive. The Potency entry in [2], in [3], in test [4], in [5] and in [6] was “inactive” throughout.
Regarding `CC(C)C[C@H](NC(=O)[C@H](O)[C@H](N)Cc1ccccc1)C(=O)O`, the call in test [1] was inactive. For the same compound, the Potency entry in test [2], in test [3], in test [4], in test [5] and in [6] was “inactive” each time.
As to `NC(=O)c1ccccc1`, the result in test [10], in test [11], in test [12], in test [13], in test [14] and in test [15] was inactive. For the same compound, the compound was called inactive in test [16], in test [17], in test [8], in test [18], in test [19] and in test [9]. Moreover, the call in test [1] was inactive. Moreover, the Potency result in test [2], in test [3], in test [7], in [4], in [5] and in test [6] was “inactive” each time.
